Results as given in the supplement of paper PMC7411054.
Counter-ions that a name gives are not always drawn.

Key:
Experiment in all cases: phenotypically active (imaging signature differs from DMSO and reproducible) at any of 0.3-9 uM (binary (1 = active, 0 = inactive)); higher = active
Conditions in all cases: treatment time: 24 h
[1] = test system: A549-ACTB-RAB5A
In short: (§1)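 Four wells per concentration (0.3, 1, 3 or 9 µM) were treated for 24 h in each of fifteen gene-edited reporter lines from A549, HepG2 and WPMY1 cells, then imaged live. After normalising live-cell features to solvent control wells, deviation was defined as ≥3 of 4 wells lying past the 95th percentile of control Euclidean distances. Reproducibility was defined as a median replicate Pearson correlation above the 95th percentile of non-replicates. Both had to hold for phenotypic activity.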

[2] = test system: A549-CANX-COX4
In short: as §1

[3] = test system: A549-GM130-SQSTM1
In short: as §1

[4] = test system: A549-TP53BP1-CLTA
In short: as §1

[5] = test system: A549-TUBA1B-RELA
In short: as §1

[6] = test system: HepG2-ACTB-RAB5A
In short: as §1

[7] = test system: HepG2-CANX-COX4
In short: as §1

[8] = test system: HepG2-GM130-SQSTM1
In short: as §1

[9] = test system: HepG2-TP53BP1-CLTA
In short: as §1

[10] = test system: HepG2-TUBA1B-RELA
In short: as §1

[11] = test system: WPMY1-ACTB-RAB5A
In short: as §1

[12] = test system: WPMY1-CANX-COX4
In short: as §1

[13] = test system: WPMY1-GM130-SQSTM1
In short: as §1

[14] = test system: WPMY1-TP53BP1-CLTA
In short: as §1

[15] = test system: WPMY1-TUBA1B-RELA
In short: as §1

Measured: phenotypically active

COc1cc2c(NC3CCN(C)CC3)nc(N3CCCN(C)CC3)nc2cc1OCCCN(C)C
inactive: [1] 0 | [2] 0 | [3] 0 | [4] 0 | [5] 0 | [6] 0 | [7] 0 | [8] 0 | [9] 0 | [10] 0 | [11] 0 | [12] 0 | [13] 0 | [14] 0 | [15] 0

CC(C)(C)NC(=O)[C@@H]1CN(Cc2cccnc2)CCN1C[C@@H](O)C[C@@H](Cc1ccccc1)C(=O)N[C@H]1c2ccccc2C[C@H]1O [indinavir]
inactive: [1] 0 | [2] 0 | [3] 0 | [4] 0 | [5] 0 | [6] 0 | [7] 0 | [8] 0 | [9] 0 | [10] 0 | [11] 0 | [12] 0 | [13] 0 | [14] 0 | [15] 0

OC[C@H]1NC[C@@H](O)[C@@H](O)[C@@H]1O [1-Deoxymannojirimycin hydrochloride]
inactive: [1] 0 | [2] 0 | [3] 0 | [4] 0 | [5] 0 | [6] 0 | [7] 0 | [8] 0 | [9] 0 | [10] 0 | [11] 0 | [12] 0 | [13] 0 | [14] 0 | [15] 0

CC[N+](CC)(CCNC(=O)C(=O)NCC[N+](CC)(CC)Cc1ccccc1Cl)Cc1ccccc1Cl [ambenonium]
inactive: [1] 0 | [2] 0 | [3] 0 | [4] 0 | [5] 0 | [6] 0 | [7] 0 | [8] 0 | [9] 0 | [10] 0 | [11] 0 | [12] 0 | [13] 0 | [14] 0 | [15] 0

CC1=CC(=O)CC(C)(C)C1(O)/C=C/C(C)=C\C(=O)O (mixture of isomers) [(+/-)-2-cis-4-trans-Abscisic acid]
inactive: [1] 0 | [2] 0 | [3] 0 | [4] 0 | [5] 0 | [6] 0 | [7] 0 | [8] 0 | [9] 0 | [10] 0 | [11] 0 | [12] 0 | [13] 0 | [14] 0 | [15] 0

C#C[C@]1(O)CC[C@H]2[C@@H]3CCC4=Cc5oncc5C[C@]4(C)[C@H]3CC[C@@]21C [danazol]
inactive: [1] 0 | [2] 0 | [3] 0 | [4] 0 | [5] 0 | [6] 0 | [7] 0 | [8] 0 | [9] 0 | [10] 0 | [11] 0 | [12] 0 | [13] 0 | [14] 0 | [15] 0

CC1=CC(=O)C2=C(C)CC[C@@H]3[C@H](OC(=O)[C@H]3C)[C@@H]12 [Leucomisine]
inactive: [1] 0 | [2] 0 | [3] 0 | [4] 0 | [5] 0 | [6] 0 | [7] 0 | [8] 0 | [9] 0 | [10] 0 | [11] 0 | [12] 0 | [13] 0 | [14] 0 | [15] 0

COc1cc(C=O)c([N+](=O)[O-])cc1OC
inactive: [1] 0 | [2] 0 | [3] 0 | [4] 0 | [5] 0 | [6] 0 | [7] 0 | [8] 0 | [9] 0 | [10] 0 | [11] 0 | [12] 0 | [13] 0 | [14] 0 | [15] 0

Cc1c(-c2cnccn2)ssc1=S [Oltipraz]
inactive: [1] 0 | [2] 0 | [3] 0 | [4] 0 | [5] 0 | [6] 0 | [7] 0 | [8] 0 | [9] 0 | [10] 0 | [11] 0 | [12] 0 | [13] 0 | [14] 0 | [15] 0

O=C(/C=C/c1ccc(OCc2ccccc2)cc1)c1c(O)cc(OCc2ccccc2)cc1OCc1ccccc1 [4,2,4'-Tribenzyloxy-6'-hydroxychalcone]
inactive: [1] 0 | [2] 0 | [3] 0 | [4] 0 | [5] 0 | [6] 0 | [7] 0 | [8] 0 | [9] 0 | [10] 0 | [11] 0 | [12] 0 | [13] 0 | [14] 0 | [15] 0

COCCOC(=O)C1=C(C)NC(C)=C(C(=O)OC(C)C)C1c1cccc([N+](=O)[O-])c1 (stereo not given) [nimodipine]
inactive: [1] 0 | [2] 0 | [3] 0 | [4] 0 | [5] 0 | [6] 0 | [7] 0 | [8] 0 | [9] 0 | [10] 0 | [11] 0 | [12] 0 | [13] 0 | [14] 0 | [15] 0

NC(=O)N1c2ccccc2C=Cc2ccccc21 [carbamazepine]
inactive: [1] 0 | [2] 0 | [3] 0 | [4] 0 | [5] 0 | [6] 0 | [7] 0 | [8] 0 | [9] 0 | [10] 0 | [11] 0 | [12] 0 | [13] 0 | [14] 0 | [15] 0

CC[N@@+]1(C)[C@@H]2CC[C@H]1C[C@@H](OC(=O)[C@]1(c3ccccc3)CC[C@H](C(=O)O[C@H]3C[C@H]4CC[C@@H](C3)[N@+]4(C)CC)c3ccccc31)C2 [beta- Belladonnine dichloroethylate]
inactive: [1] 0 | [2] 0 | [3] 0 | [4] 0 | [5] 0 | [6] 0 | [7] 0 | [8] 0 | [9] 0 | [10] 0 | [11] 0 | [12] 0 | [13] 0 | [14] 0 | [15] 0

Nc1cc(-c2ccncc2)c[nH]c1=O [amrinone]
inactive: [1] 0 | [2] 0 | [3] 0 | [4] 0 | [5] 0 | [6] 0 | [7] 0 | [8] 0 | [9] 0 | [10] 0 | [11] 0 | [12] 0 | [13] 0 | [14] 0 | [15] 0

CC[N+](CC)(CC)CCC(O)(c1ccccc1)C1CCCCC1 (stereo not given) [tridihexethyl]
inactive: [1] 0 | [2] 0 | [3] 0 | [4] 0 | [5] 0 | [6] 0 | [7] 0 | [8] 0 | [9] 0 | [10] 0 | [11] 0 | [12] 0 | [13] 0 | [14] 0 | [15] 0

CC1CCC(C(C)C)C(O)C1 [L-menthol]
inactive: [1] 0 | [2] 0 | [3] 0 | [4] 0 | [5] 0 | [6] 0 | [7] 0 | [8] 0 | [9] 0 | [10] 0 | [11] 0 | [12] 0 | [13] 0 | [14] 0 | [15] 0

N#Cc1ccc(C(c2ccc(C#N)cc2)n2cncn2)cc1 [Letrozole]
inactive: [1] 0 | [2] 0 | [3] 0 | [4] 0 | [5] 0 | [6] 0 | [7] 0 | [8] 0 | [9] 0 | [10] 0 | [11] 0 | [12] 0 | [13] 0 | [14] 0 | [15] 0

Cn1cccc1/C=C1\C(=O)NC(=O)c2ccccc21
inactive: [1] 0 | [2] 0 | [3] 0 | [4] 0 | [5] 0 | [6] 0 | [7] 0 | [8] 0 | [9] 0 | [10] 0 | [11] 0 | [12] 0 | [13] 0 | [14] 0 | [15] 0

COc1ccc(C2(CNC(=O)c3ccc(NC(=O)c4ccco4)cc3)CCOCC2)cc1
inactive: [1] 0 | [2] 0 | [3] 0 | [4] 0 | [5] 0 | [6] 0 | [7] 0 | [8] 0 | [9] 0 | [10] 0 | [11] 0 | [12] 0 | [13] 0 | [14] 0 | [15] 0

OCCN1C[C@H](O)[C@@H](O)[C@H](O)[C@H]1CO [Miglitol]
inactive: [1] 0 | [2] 0 | [3] 0 | [4] 0 | [5] 0 | [6] 0 | [7] 0 | [8] 0 | [9] 0 | [10] 0 | [11] 0 | [12] 0 | [13] 0 | [14] 0 | [15] 0

NC(=O)c1cccc(N)c1 [3-Aminobenzamide]
inactive: [1] 0 | [2] 0 | [3] 0 | [4] 0 | [5] 0 | [6] 0 | [7] 0 | [8] 0 | [9] 0 | [10] 0 | [11] 0 | [12] 0 | [13] 0 | [14] 0 | [15] 0

CCO[C@@H](Cc1ccc(OCCc2ccc(OS(C)(=O)=O)cc2)cc1)C(=O)O [Tesaglitazar]
inactive: [1] 0 | [2] 0 | [3] 0 | [4] 0 | [5] 0 | [6] 0 | [7] 0 | [8] 0 | [9] 0 | [10] 0 | [11] 0 | [12] 0 | [13] 0 | [14] 0 | [15] 0

COc1cc2c(cc1OC)C(=O)C(CC1CCN(Cc3ccccc3)CC1)C2 (stereo not given) [donepezil]
inactive: [1] 0 | [2] 0 | [3] 0 | [4] 0 | [5] 0 | [6] 0 | [7] 0 | [8] 0 | [9] 0 | [10] 0 | [11] 0 | [12] 0 | [13] 0 | [14] 0 | [15] 0
